# “And” between values parts separate entries of the source, which are not always exact repeats. Equal entries are not always repeated. Where two headings read alike, the source gives them in different places.
# Legend:
# Conditions in all cases: n = 1
# ANKK1 = tested on: ANKK1
# ARK5 = tested on: T1, ARK5
# T1 construct: gene NUAK1
# ASK1 = tested on: T2, ASK1
# T2 construct: gene MAP3K5
# ASK2 = tested on: T3, ASK2
# T3 construct: gene MAP3K6
# AURKA = tested on: AURKA
# AURKB = tested on: AURKB
# AURKC = tested on: AURKC
# AXL = tested on: AXL
# BIKE = tested on: T4, BIKE
# T4 construct: gene BMP2K
# BLK = tested on: BLK
# [1] = concentration: 1 μM, replicates: in singlicate
# [2] = concentration: 1 μM,replicates: in singlicate, 1 µM
# 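Further: KINOMEscan kinase panel screen.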
SMILES,%Inh (ANKK1; [1]),%Inh (ARK5; [1]),%Inh (ASK1; [1]),%Inh (ASK2; [1]),%Inh (AURKA; [1]),%Inh (AURKB; [1]),%Inh (AURKC; [1]),%Inh (AXL; [1]),%Inh (BIKE; [1]),%Inh (BLK; [1]),%Inh (ANKK1; [2]),%Inh (ARK5; [2]),%Inh (ASK1; [2]),%Inh (ASK2; [2]),%Inh (AURKA; [2]),%Inh (AURKB; [2]),%Inh (AURKC; [2]),%Inh (AXL; [2]),%Inh (BIKE; [2]),%Inh (BLK; [2])
O=c1cc(N2CCOCC2)nc2n(Cc3cccc(Cl)c3Cl)ccn12 [GSK2286295],5%,24%,0%,0%,12%,18%,23%,100%,24%,35%,–,–,–,–,–,–,–,–,–,–
O=C(Nc1n[nH]c2cc(-c3cccc(F)c3F)ccc12)C1CC1 [SB-733894],0%,0%,0%,5%,23%,25%,54%,0%,21%,0%,–,–,–,–,–,–,–,–,–,–
O=C1NC(=O)C(N2CCc3ccccc32)=C1c1ccccc1Cl [SB-373598],18%,10%,7%,13%,0%,10%,3%,0%,18%,7%,–,–,–,–,–,–,–,–,–,–
CC(C)(C)c1ccc(C(=O)Nc2cn3cc(-c4cccnc4)ccc3n2)cc1,11%,14%,94.9%,0%,0%,34%,19%,25%,8%,8%,–,–,–,–,–,–,–,–,–,–
Fc1cc(Cl)ccc1Nc1ccnc2cc(-c3ccc(CN4CCCCC4)o3)ccc12 [GW560116],0%,0%,0%,0%,95.7%,0%,0%,0%,0%,55%,–,–,–,–,–,–,–,–,–,–
CSc1nn2c(=O)cc(N3CCOCC3)nc2n1Cc1cccc(C(F)(F)F)c1C [GSK2363608],–,–,–,–,–,–,–,–,–,–,0% and 10%,13% and 8%,14% and 0%,86% and 7%,0% and 1%,0% and 29%,24% and 0%,3% and 4%,20% and 0%,8% and 9%
COc1cc2ncn(-c3cc(OCC4CCCO4)c(C(N)=O)s3)c2cc1OC (stereo not shown) [GSK204607],0%,17%,7%,0%,0%,1%,80%,0%,72%,0%,–,–,–,–,–,–,–,–,–,–
O=C(Nc1n[nH]c2nc(-c3nccs3)c(Br)cc12)C1CC1 [SB-742251],0%,0%,4%,21%,0%,31%,13%,15%,36%,0%,–,–,–,–,–,–,–,–,–,–
Nc1ncnc2[nH]c(-c3ccccc3)nc12 [AH5015],14%,0%,5%,20%,100%,24%,14%,0%,24%,10%,–,–,–,–,–,–,–,–,–,–
NC(=O)c1nnc2ccccc2c1N,34%,0%,20%,40%,0%,32%,40%,19%,51%,0%,–,–,–,–,–,–,–,–,–,–
Cc1cccc(-c2nc(C)cc(Nc3ccncc3)n2)n1 [GSK257997],0%,0%,0%,0%,21%,0%,13%,7%,21%,32%,–,–,–,–,–,–,–,–,–,–
CN1C(=O)C(Nc2ccc(Cl)c(C(=O)O)c2)=C(c2ccc(Cl)cc2)C1=O [SB-404290],0%,0%,0%,33%,19%,31%,5%,10%,0%,0%,–,–,–,–,–,–,–,–,–,–
Cl.NC(=O)c1cccc(Nc2nccc(Nc3ccc(Oc4cccc(Cl)c4)c(Cl)c3)n2)c1 [GW659008],0%,0%,0%,0%,6%,49%,21%,12%,33%,84%,–,–,–,–,–,–,–,–,–,–
Cc1cccc(-c2nc(Nc3ccncc3)c3ccccc3n2)n1 [GW855857],0%,0%,0%,0%,0%,10%,0%,7%,1%,1%,–,–,–,–,–,–,–,–,–,–
O=C(Nc1n[nH]c2nc(-c3nccs3)c(Br)cc12)C1CCCC1 [SB-742609],0%,0%,0%,13%,0%,13%,11%,0%,0%,31%,–,–,–,–,–,–,–,–,–,–
COc1ccc(Nc2nccc(NCCNC(=O)Nc3ccccc3F)n2)cc1 [GSK1379901],22%,23%,0%,4%,12%,36%,28%,0%,12%,0%,–,–,–,–,–,–,–,–,–,–
